For 63 compounds, inhibition results are on record in PubChem BioAssay AID1903 (Southern Research Specialized Biocontainment Screening …, 2009).

Structures are written as SMILES. Values joined by “and” are separate entries in the source; they are usually repeats but may differ in a detail not shown here. Equal entries are not always repeated. Screen size: about 310,000 compounds; about 1,200 (0.39%) were called active. Not all results are given here. Entries with a potency or affinity are not part of this list. A number with no mark means an inactive call. How the calls were made is not given here.

The target in the test is Large T antigen (Simian virus 40) (UniProt P03070). Briefly: SV40 large T antigen inhibitors, biochemical (AID 1903). The settings on record: SV40 large T antigen ATPase/helicase inhibition assay; at 20 µM; active compounds read high.
Large T antigen (Simian virus 40), sequence (P03070 whole entry, looked up): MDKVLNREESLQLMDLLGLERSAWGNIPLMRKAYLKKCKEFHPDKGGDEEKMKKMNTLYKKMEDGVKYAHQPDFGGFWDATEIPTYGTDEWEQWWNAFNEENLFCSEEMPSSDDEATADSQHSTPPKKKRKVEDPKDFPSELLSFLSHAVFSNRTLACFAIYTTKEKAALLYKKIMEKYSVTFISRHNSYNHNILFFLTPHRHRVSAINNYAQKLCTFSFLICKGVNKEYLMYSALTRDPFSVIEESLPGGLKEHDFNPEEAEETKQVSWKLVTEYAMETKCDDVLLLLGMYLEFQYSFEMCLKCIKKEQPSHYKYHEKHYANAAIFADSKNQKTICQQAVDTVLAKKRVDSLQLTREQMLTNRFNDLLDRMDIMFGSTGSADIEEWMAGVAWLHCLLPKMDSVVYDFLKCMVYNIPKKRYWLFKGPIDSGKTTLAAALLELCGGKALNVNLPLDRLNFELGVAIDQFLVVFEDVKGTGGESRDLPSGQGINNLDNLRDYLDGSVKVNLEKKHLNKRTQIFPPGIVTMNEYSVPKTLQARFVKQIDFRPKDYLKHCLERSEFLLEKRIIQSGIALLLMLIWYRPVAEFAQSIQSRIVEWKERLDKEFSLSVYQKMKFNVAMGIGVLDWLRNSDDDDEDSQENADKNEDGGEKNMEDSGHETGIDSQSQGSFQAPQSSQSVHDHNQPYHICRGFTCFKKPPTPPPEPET
For orientation: inhibition means the change of the read-out against control, counted positive when it falls. Regarding `O=C1N/C(=N/S(=O)(=O)Cc2ccccc2)S/C1=C/c1ccc2c(c1)OCO2`, the inhibition was 22.1%. Regarding `COc1ccc(C(=O)C[n+]2cccc(C(N)=O)c2)cc1`, the inhibition was 1.66%. `O=C1OC(c2ccc(O)cc2)(c2ccc(O)cc2)c2ccccc21`: the inhibition was 9.29% and 0.77%. Regarding `Cc1cc(O)ccc1C1(c2ccc(O)cc2C)OC(=O)c2ccccc21`, the inhibition was 4.57%. With `COCCNC(=O)c1c[nH]n2c(=O)cc(C3CCN(C(=O)OC(C)(C)C)CC3)nc12`, the inhibition is 6.9%. Turning to `CCN1CCN(c2ccc(NC(=O)c3cccc(OCc4ccccc4)c3)cc2)CC1`, the inhibition is 8.98%. The same measure for `O=C1C2C3C=CC(CC3)C2C(=O)N1/N=C/c1ccccc1O` (stereo not drawn): -0.603%. The same measure for `O=C1C2C3C=CC(CC3)C2C(=O)N1/N=C/c1ccc(O)cc1` (stereo not drawn): 22.8%. Next, `COc1ccccc1/C=N/N1C(=O)C2C3C=CC(CC3)C2C1=O` (stereo not drawn): 5.91%; `COc1cc(/C=N/N2C(=O)C3C4c5ccccc5C(c5ccccc54)C3C2=O)ccc1O` (stereo not drawn): 19.2%; `O=C(CSc1nnnn1C1CCCC1)Nc1ccccc1F`: 14%.

`COC(=O)c1sc(-c2cccs2)cc1N`: the inhibition was 20%. Turning to `CC(=O)Nc1nnc(SCc2ccc(C(=O)Nc3ccccc3F)cc2)s1`, the inhibition is 5.26%. Next, `CC1(C)CC(=O)C(N=Nc2ccc(-c3ccccc3)cc2)=C(O)C1`: 28.9%. `Oc1ccc(N=Nc2ccccc2)cc1`: the inhibition was 18.4%. The same measure for `O=C(NC1=NN(c2ccccc2)CC1)Nc1ccccc1F`: -6.18%; for `O=C(O)c1ccccc1C(=O)Nc1ccccc1NC(=O)c1ccccc1C(=O)O`: 5.06%; for `CCCSc1oc(-c2ccco2)nc1S(=O)(=O)c1ccccc1`: 1.06%. Regarding `COc1cc(SC)ccc1C(=O)NCCc1c[nH]c2ccccc12`, the inhibition was 8.89%. As for `CC(C)(C)NC(=O)CSCc1c(Cl)cccc1Cl`, the inhibition was 3.06%. The same measure for `N#Cc1c(-c2ccc(Cl)cc2)c2c([nH]c1=S)CCCC2`: 25.6%; for `COc1ccc(-c2c3c([nH]c(=S)c2C#N)CCC3)cc1`: 34.4%.

In the case of `COc1ccc(OC)c(-c2c3c([nH]c(=S)c2C#N)CCCC3)c1`, the inhibition was 20.7%.

On to `N#Cc1c(-c2ccncc2)c2c([nH]c1=S)CCCC2`, for which the inhibition was 16.1%. Next, `O=C(CN1C(=O)/C(=C/c2ccc(C(F)(F)F)cc2)Sc2ccccc21)NCCCN1CCOCC1`: 6.23%; `O=[N+]([O-])c1ccc(N2CCN(c3ccccn3)CC2)c(Cl)c1`: 9.91%. On to `CSc1nnc(-c2ccco2)c(-c2ccco2)n1`, for which the inhibition was 54.2%. The same measure for `O=C(CSc1nnc(-c2ccco2)c(-c2ccco2)n1)c1ccccc1`: -0.39%; for `COc1ccc(-n2nnnc2SCC(=O)NCCc2ccccc2)cc1OC`: 5.41%. Regarding `Cc1cccc(-c2noc(CNC(=O)c3ccc4c(c3)OCO4)n2)c1`, the inhibition was 9.48%. Next, `CC(CCc1ccccc1)NC(=O)CCc1cn(C)c2ccccc12` (stereo not drawn): 8.16%. The same measure for `CCCCC(CC)CNC(=O)c1ncn[nH]1` (stereo not drawn): 9.07%; for `CCCCC(CC)CNC(=O)c1cccs1` (stereo not drawn): 0.58%; for `CC1(C)CN(c2ccc(F)cc2)C1=O`: 10%. Next, `CC1(C)CN(c2ccc(N3CC(C)(C)C3=O)cc2)C1=O`: 7.74%; `COc1ccc(/C=N/N=C/c2ccc(OC)c(O)c2)cc1O`: 1.26%; `Oc1ccc(N=Cc2ccc(OCc3ccccc3)cc2)cc1`: 15.6%. In the case of `CC1CCCC(C)N1/N=C/c1ccc(O)c(O)c1` (stereo not drawn), the inhibition was 32.1%. Next, `Oc1ccc(/C=N/N=C/c2ccc(O)cc2)cc1`: 27.4%; `CCn1c(CNC(=O)c2ccco2)nnc1SCC(=O)Nc1ccc(Br)cc1F`: 3.84%; `CCN(CC)S(=O)(=O)c1ccc(Cl)c(NC(=O)COc2ccc(OC)cc2)c1`: 21.5%. Take `COc1ccccc1Cn1cccc1C=O`: the inhibition is -6.2%.

Turning to `Cc1ccc(CCNC(=O)C2CCC(=O)N2Cc2ccc(F)cc2)cc1` (stereo not drawn), the inhibition is 8.48%. The same measure for `CC(=O)Nc1ccc2[nH]ccc2c1`: 18.6%; for `C/C(=N\O)c1ccc2[nH]ccc2c1`: 8.8%. In the case of `Oc1c(Br)cc(/C=N/NC(=S)NCC2CCCO2)cc1Br` (stereo not drawn), the inhibition is 27.3%. With `COc1cccc(/C=N/NC(=O)CNC(=O)c2ccco2)c1O`, the inhibition was 23.9%. With `COc1ccc(/C=N/NC(=S)NCC2CCCO2)cc1` (stereo not drawn), the inhibition was 7.07%. The same measure for `O=C(NCC1CCCO1)C(=O)N/N=C/c1ccc(O)c(Cl)c1` (stereo not drawn): 30.4%.

As for `COc1cc(/C=N/NC(=O)C(=O)NCC2CCCO2)cc(Cl)c1O` (stereo not drawn), the inhibition is 22.2%.

Turning to `COc1cc(/C=N/NC(=O)C(=O)NCc2ccco2)cc(Br)c1O`, the inhibition is 29.1%.

`O=C(CNC(=O)c1ccco1)N/N=C/c1ccc(O)c([N+](=O)[O-])c1`: the inhibition was -0.16%.

On to `COc1cc(/C=N/NC(=O)C(=O)NCc2ccco2)cc(Cl)c1O`, for which the inhibition was 28.7%. On to `COc1ccc(OC)c(S(=O)(=O)N2CCC(C(=O)NC3CCCC3)CC2)c1`, for which the inhibition is 8.53%. With `NC(=O)CC(NC(=O)Cc1cccc2ccccc12)c1ccc(NC2CC3CCC2C3)c([N+](=O)[O-])c1` (stereo not drawn), the inhibition is 17.8%.

Turning to `O=C(CCn1c(=O)oc2ccccc21)N1CCN(c2ccc(F)cc2)CC1`, the inhibition was 2.5%. Next, `COC(=O)C1=C(C)NC(=O)NC1c1ccco1` (stereo not drawn): 8.25%; `C=CCOc1ccc(Oc2cc(C)nc(SC)n2)nn1`: 19.1%; `CCCOC(=O)c1cccc(NC(=O)C(C)(C)C)c1`: -1.32%.

On to `O=C(CNC(=S)N(Cc1ccccc1Cl)C1CCCC1)NCCN1CCOCC1`, for which the inhibition was 3.17%.

With `COc1cccc(O)c1CN1CCCC(C(=O)c2cccc(C(F)(F)F)c2)C1` (stereo not drawn), the inhibition is 4.62%. Next, `Cn1c(=O)c([N+](=O)[O-])c(NCC(O)c2ccccc2)c2ccccc21` (stereo not drawn): 21.3%; `Cn1c(=O)[nH]c(=O)c2c1nc(CN1CCN(c3cccc(Cl)c3)CC1)n2CCc1ccccc1`: 1.29%.
